M1 PAM: potentiates human M1 receptor response to acetylcholine; P11229; CHO-K1 hM1, Fluo-8 calcium fluorescence, ACh EC20; 0% = ACh EC20, 100% = maximal ACh; activation, % at 3 µM; actives 0.088% (n = 360,000); in the data active = activation above about 19%, passing the limit was not always enough
Target sequence (P11229 whole entry, looked up): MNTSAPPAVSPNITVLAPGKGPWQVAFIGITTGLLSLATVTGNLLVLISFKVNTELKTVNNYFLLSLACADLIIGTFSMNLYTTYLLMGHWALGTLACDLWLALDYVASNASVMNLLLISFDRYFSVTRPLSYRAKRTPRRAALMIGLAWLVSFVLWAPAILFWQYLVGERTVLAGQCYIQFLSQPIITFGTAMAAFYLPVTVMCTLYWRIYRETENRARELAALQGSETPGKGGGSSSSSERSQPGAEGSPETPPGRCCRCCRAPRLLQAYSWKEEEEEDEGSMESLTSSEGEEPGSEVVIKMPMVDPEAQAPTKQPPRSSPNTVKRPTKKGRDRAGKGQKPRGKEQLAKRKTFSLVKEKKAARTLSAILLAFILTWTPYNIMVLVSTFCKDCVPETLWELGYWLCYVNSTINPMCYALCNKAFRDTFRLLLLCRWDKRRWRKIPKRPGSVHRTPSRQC
CHO-K1 Ca PAM: M1 PAM counterscreen hit in parental CHO-K1 cells; activation, % at 3 µM; actives 0.02% (n = 360,000); ATP EC20, Fluo-8 calcium fluorescence; 0% at ATP EC20, 100% at ATP max;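 active = activation above the run cutoff, the mean activation of all test compounds plus 3 SD, cut at about 40% in these data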;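 note: peak over basal fluorescence ratio in a 140 s read after ATP addition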
CHO-K1 Ca antag: counter-screen for M1 antagonists: effect in parental CHO-K1 cells | ATP-induced calcium, Fluo-8 fluorescence | actives 0.6% (n = 360,000) | inhibition, % at 3 µM;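 active = inhibition above a per-plate cutoff, the plate's mean sample inhibition plus 3 SD, cut at about 24% in these data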;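 note: 0% = DMSO plus EC80 ATP and 100% = DMSO alone without ATP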
CHRM1 agonist: agonists of human M1 muscarinic receptor. P11229. CHO-K1 hM1, Fluo-8 calcium fluorescence, agonist mode; 0% DMSO, 100% acetylcholine EC100. activation, % at 3 µM. actives 0.33% (n = 360,000);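 active = activation above the run's mean compound activation plus 3 SD, cut at about 16% in these data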;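 note: peak over basal fluorescence ratio within a 140 s kinetic read after compound addition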
M1 antag: human CHRM1 antagonism. actives 1.3% (n = 360,000). inhibition, % at 3 µM. CHO-K1 hM1, Fluo-8 calcium fluorescence, ACh EC80 antagonist;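 active = percent inhibition above its own plate's cutoff, namely the mean of that plate's compound wells plus 3 SD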;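 note: peak over basal fluorescence ratio during 140 s after agonist addition; 0% = ACh EC80 plus DMSO and 100% = DMSO alone without agonist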
CHO-K1 Ca ag: nonselective activator or artifact in parental CHO-K1 cells; Fluo-8 calcium fluorescence; scaled to maximal ATP response, vehicle zero; actives 0.48% (n = 360,000); activation, % at 3 µM; AID 602248; in the data active = activation above about 15%;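 note: untransfected CHO-K1 host cells lacking M1 receptor as counterscreen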
Active calls of the source: *; x = no result shown. The list is not random: actives were taken first. Their share in the collection is about 2.3%.

SMILES | M1 PAM | CHO-K1 Ca PAM | CHO-K1 Ca antag | CHRM1 agonist | M1 antag | CHO-K1 Ca ag
COc1cc(/C=C2\SC(=S)N(C(C(=O)O)c3ccccc3)C2=O)ccc1O (stereo not drawn) | -8.7 | -14.8 | 6.6 | 17.3* | 5.7 | 29.2*
COc1ccc(OCC(=O)NC(=S)Nc2ccc3c4c(cccc24)CC3)cc1 | -0.9 | 13.7 | 12.9 | -0.8 | 8.2 | 22.4*
COC(=O)CCCCCCCCC(O)C[N+]1(C)CCOCC1 (stereo not drawn) | -6.3 | -8.2 | 7.2 | -9.2 | 10.1 | -0.1
CCOC(=O)NC(=O)/C(C#N)=C/c1ccc(N(C)C)cc1 | 7.9 | 1.5 | 3.0 | 2.5 | -4.3 | 9.5
Cc1cnc(NC(=O)CSc2ncc(-c3ccccc3)n2Cc2ccco2)s1 | -5.9 | 10.3 | 3.8 | 21.5* | 22.0 | 11.4
C#CCOCCOCCOCCNc1nc(N2CCN(C(=O)[C@H](CC(N)=O)n3cc(C(N)[C@H](C)CC)nn3)CC2)nc(N2CCN(C(=O)[C@H](CC(N)=O)n3cc(C(N)[C@@H](C)CC)nn3)CC2)n1 (stereo partly drawn) | 6.3 | 19.5 | -16.3 | -4.5 | -8.2 | 0.9
Cn1cc([N+](=O)[O-])c(C(=O)NNC(=O)c2ccc([N+](=O)[O-])cc2Cl)n1 | 10.9 | 14.2 | -4.7 | -2.6 | -8.8 | 0.1
COc1ccc(NS(=O)(=O)c2cccc(C(=O)NCc3ccccc3CN3CCOCC3)c2)cc1 | -5.9 | 9.8 | -16.6 | 22.9* | 6.1 | 7.5
C/C(=N\NC(=O)c1ccccc1)c1ccc(-n2ccnc2)cc1 | -5.6 | -14.2 | 27.9* | -5.2 | 9.7 | -0.1
Cc1cc(NC(=O)CSc2cc(Cl)ccc2Cl)n(-c2ccccc2)n1 | -6.5 | -3.7 | 25.1* | -7.8 | 0.8 | 2.6
O=C(NCCCN1CCOCC1)c1[nH]c(C(F)(F)F)nc1-c1ccccc1 | 3.9 | 10.0 | -14.2 | 0.9 | -35.1 | 0.7
COC(=O)c1[nH]c2ccccc2c1NC(=O)CNC1CCCCC1 | -11.8 | 9.7 | 4.8 | 1.5 | 37.7* | 4.9
Cc1noc(C)c1C(=O)OCC(=O)Nc1ccccc1C(=O)NC(C)c1ccccc1 (stereo not drawn) | 3.1 | 48.9* | -17.2 | -1.2 | -0.7 | 2.9
CCOC(=O)c1ccc(NC(=O)N2CCN(c3ccccn3)CC2)cc1 | 8.4 | -4.6 | 12.5 | -3.2 | -0.2 | 2.3
COc1ccc(CCNC(=O)CCC(=O)NC2CCCC(C)C2C)cc1OC (stereo not drawn) | 6.1 | 5.7 | 29.2* | -2.6 | -11.3 | -0.6
CN(C)c1ccc(-c2csc(C(O)c3cccc(Cl)c3)n2)cc1 (stereo not drawn) | -24.4 | -6.6 | 21.8 | 18.5* | 41.5* | 5.5
Cn1c(=O)c2[nH]c(CCCCCCCCc3nc4ccccc4[nH]3)nc2n(C)c1=O | -23.4 | -10.6 | -3.2 | -0.2 | 37.5* | 12.0
c1ccc(-c2ccccc2OCCN2CCCC2)cc1 | -28.6 | -23.5 | 18.4 | -11.2 | 67.6* | -0.1
O=C(c1ccccc1)c1ccc(-n2cnnc2)c([N+](=O)[O-])c1 | 6.3 | 4.5 | -20.4 | 0.0 | -10.2 | 22.2*
COc1ccc(C2CC(=O)Oc3c(C(C)C)ccc(C)c32)cc1 (stereo not drawn) | 11.6 | 11.9 | 8.2 | 18.1* | -14.3 | 5.2
COCCNC(=O)CN(C(=O)CCC(=O)Nc1ccccn1)c1ccc(C)cc1C | 7.9 | 0.8 | -4.3 | -2.3 | -15.2 | 0.2
CC(=O)Nc1ccc(S(=O)(=O)N2CCN(Cc3csc(C)n3)CC2)cc1 | 9.3 | 14.8 | -6.2 | -2.2 | -10.4 | 1.2
C[C@@H]1CN([C@H](C)CO)C(=O)CCCn2nncc2CO[C@H]1CN(C)C(=O)C1CCCCC1 | 2.6 | 9.6 | -11.4 | -3.0 | -4.9 | 0.2
Cc1ccc(OCC(O)CNCc2ccc(F)cc2)cc1 (stereo not drawn) | 3.6 | 8.9 | 0.3 | -2.0 | -1.0 | 2.2
CNC(=S)NC1(C)CCS(=O)(=O)C1 (stereo not drawn) | 16.8 | -9.6 | -7.0 | 1.9 | -9.9 | 0.5
CN(CCc1ccccc1)C(c1ccnc2ccccc12)c1nnnn1-c1ccc2c(c1)OCCO2 (stereo not drawn) | x | -6.6 | 26.1* | x | x | 0.0
O=C(NCCCc1ccccc1)C1CCN(c2nnc(-n3cccc3)s2)CC1 | -0.8 | 4.6 | 5.7 | -8.2 | -2.9 | 0.2
COc1ccc(CCNC(=O)c2ccc(CS(=O)(=O)Cc3ccc(C)cc3)o2)cc1OC | -6.4 | 9.4 | -8.3 | 2.2 | 3.3 | 15.2*
